Measured values published in PubChem BioAssay AID720576 (National Center for Advancing Translational Sciences (NCATS), 2013).
Some of the results follow. Records with an inconclusive call do not appear. Activity calls are given as the source filed them. The call rests on the fitted dose curve; in most records, active means well fitted inhibition curve with a large enough effect; inconclusive means small, poorly fitted or top-dose-only effect; inactive means no such curve, though single readings can be large or run the other way.

Assay: qHTS Assay for Inhibitors of Hepatitis C Virus (HCV): Cytotoxicity Counterscreen for Cherry-picked Compounds
Settings: HCV host cell line cytotoxicity counterscreen; series mostly up to 41.8 µM; activity change, negative = cytotoxicity: at the top concentration
Text: Hepatitis C virus (HCV) infects about 200 million people in the world. Many infected people progress to chronic liver disease including cirrhosis with a risk of developing liver cancer. To date, there is no effective vaccine for hepatitis C. Current therapy based on interferon is only effective in about half of the patients and is associated with significant adverse effects. The fraction of people with HCV who can complete a successful treatment is estimated to be no more than 10 percent. Recent development of direct-acting antivirals against HCV, such as protease and polymerase inhibitors, is promising but still requires combination with peginterferon and ribavirin for maximal efficacy. In addition, these agents are associated with high rate of resistance and many have significant side effects. Due to the lack of a culture system for infectious HCV, the search for new HCV drugs has been greatly hampered. […] High-throughput screening (HTS) with an infectious HCV system would cover the complete spectrum of potentially druggable targets in all stages of HCV lifecycle, and would have more biological relevance than other cell-based assays. Moreover, targeting several key processes in the viral life cycle may not only increase antiviral efficacy; more importantly, it may also reduce the capacity of the virus to develop resistance to the compound.
The goal of this project is to identify novel HCV inhibitors as new therapies for hepatitis C, using a highly sensitive and specific assay platform based on a HCV infectious cell culture system established in the laboratory and adapted for high-throughput HCV drug screen. The primary assay was used to screen the MLPCN compound library and potential inhibitors were cherry picked for confirmation and further characterization. To evaluate the cytotoxic effect of the selected compounds, a secondary cell based counterscreen using the Promega CellTiter Glo reagent and Huh cell line was developed. The data herein is the result of the Cytotoxicity counterscreen against the cherry picked compounds. No significant activity is the desired outcome for this assay.
NIH Chemical Genomics Center [NCGC]
NIH Molecular Libraries Probe Centers Network [MLPCN]
Assay Submitter (PI): Jake Liang, NIDDK
Cells were plated in a 1536-wel tissue culture grade plates at a final concentration of 1,000 cells/well (3 uL volume). The assay plate was culture for 4 h. Then 23 nL of compounds from the library collection was added to each well and incubated for 44 h at 37C, 5% CO2. A volume of 4.5 uL CellTiterGlo reagent was to each well and the plates were incubated at room temperature for 15 min. The luminescence signal was read for 15 sec using the PerkinElmer ViewLux plate reader.
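Further: 44 h compound exposure; nearly all actives have a fitted effect of over 55% in size.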
On the % scale 0 is the no-effect control and ±100 the full control effect.

Row | Structure (SMILES) | activity change, negative = cytotoxicity | Potency
1 | CCCc1nc2ccccc2c(C(=O)OCc2nnc(-c3cc(OC)c(OC)c(OC)c3)o2)c1CC | -38.9% (inactive) | –
2 | Cc1cc(-c2cccs2)nc(-n2cccc2)n1 | -10.5% (inactive) | –
3 | O=S(=O)([N-]c1nc2ccccc2nc1-[n+]1ccc(Cc2ccccc2)cc1)c1ccc(Br)s1 | -37.7% (inactive) | –
4 | COCCCn1c(SCc2cccc(OC)c2)nc2cc(OC)c(OC)cc2c1=N | -6.07% (inactive) | –
5 | CCCOc1ccc(C(=O)C(CCC(CNCC)C(=O)c2ccc(OCCC)cc2)CNCC)cc1 (stereo not drawn) | – | 7.91 µM (active)
6 | CC(C)(C)c1ccc(Oc2ccc(N)cc2)cc1 | -51.7% (inactive) | –
7 | Cc1ccc(C)c(N2CCN(C(=O)CCCCCn3c(=S)[nH]c4ccc(N5CCOCC5)cc4c3=O)CC2)c1 | – | 9.95 µM (active)
8 | COc1ccc(NC(=O)c2sc(N3CCOCC3)nc2-c2ccccc2)c(OC)c1 | 13.7% (inactive) | –
9 | Cc1c(-c2cccc(Cl)c2)nc2ccccc2c1C(=O)OCC(=O)N(C)C1CCS(=O)(=O)C1 (stereo not drawn) | 8.7% (inactive) | –
10 | COc1ccc(OCCNC(=O)c2cc(C3CC3)nc3c2cnn3C(C)C)cc1 | 40.8% (inactive) | –
11 | CN(C)c1nc(N)nc(CSc2nnnn2-c2cccc3ccccc23)n1 | – | 6.28 µM (active)
12 | N#C/C(=C1\CCCN1)c1nc(-c2ccccc2)cs1 | 27.9% (inactive) | –
13 | COc1ccc(C(C(=O)NC2CCCCC2)N(C(=O)CCl)c2ccccc2Cl)cc1 (stereo not drawn) | – | 2.5 µM (active)
